CYP2C19 inhib = human CYP2C19 inhibition; P33261; CYP2C19 Supersomes, luciferin-H EGE luminescence, 30 min; inhibition, % at 5 µM; 96,000 tested, 21% active;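 active = CYP2C19 inhibition above a set limit at 5 µM in the primary screen, cut at about 50% in these data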;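 also: plate controls were negative control wells for no effect and 2.5 mM tranylcypromine positive control for full effect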
Target sequence (P33261 whole entry, looked up): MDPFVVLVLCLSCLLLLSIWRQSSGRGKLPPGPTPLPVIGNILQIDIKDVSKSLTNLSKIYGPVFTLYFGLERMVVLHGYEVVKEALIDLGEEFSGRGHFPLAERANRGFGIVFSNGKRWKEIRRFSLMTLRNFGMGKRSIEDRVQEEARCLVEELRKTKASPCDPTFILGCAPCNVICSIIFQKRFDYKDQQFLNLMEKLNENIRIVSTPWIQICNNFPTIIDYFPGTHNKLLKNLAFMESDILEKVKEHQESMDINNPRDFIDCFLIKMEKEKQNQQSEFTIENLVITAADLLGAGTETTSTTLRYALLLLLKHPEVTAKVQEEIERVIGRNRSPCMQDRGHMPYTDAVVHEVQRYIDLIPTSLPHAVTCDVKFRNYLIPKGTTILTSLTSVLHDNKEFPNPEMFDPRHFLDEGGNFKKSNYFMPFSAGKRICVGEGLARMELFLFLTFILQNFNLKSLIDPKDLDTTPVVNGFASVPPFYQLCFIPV
CYP2C9 activ = increases human cytochrome P450 2C9 activity. recombinant CYP2C9, luciferin-H conversion, luminescence; active compounds read high; factor 1 = untreated enzyme, 0 = blocked. P11712. 96,000 tested, 1.4% active. activation factor at 5 µM. AID 1024;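 active = activation factor of 2 or more for CYP2C9 at a 5 µM dose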;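 also: 0 = sulfaphenazole-blocked wells and 1 = vehicle-only wells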
PostGolgi yeast = growth inhibition of a yeast mutant, post-Golgi transport screen. inhibition, % at 10 µM. 98,000 tested, 0.9% active. post-Golgi transport phenotypic cell assay. AID 739;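 also: yeast cells grown in 1536-well plates; yeast grown about 18 h at 30C before absorbance read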
CYP2C19 act = cytochrome P450 2C19 (human) activation; P33261; 96,000 tested, under 10 active; activation factor at 5 µM; recombinant CYP2C19, luciferin-H EGE luminescence; active compounds read high; 0 = fully inhibited enzyme, 1 = untreated enzyme;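 active = activation factor of at least 2 at 5 µM in the primary screen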;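 also: 0 = wells with 2.5 mM tranylcypromine and 1 = vehicle-only wells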
PostGolgi ctrl = yeast control strain growth, post-Golgi counter-screen | inhibition, % at 10 µM | efflux-deficient yeast background strain, growth absorbance A615, 16 h | 98,000 tested, 5% active
CYP2C9 inh = blocks human cytochrome P450 2C9; AID 777; CYP2C9 Supersomes, luciferin-H conversion, luminescence; 96,000 tested, 20% active; inhibition, % at 5 µM;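 active = blocking of liver enzyme CYP2C9 beyond about 50% at 5 µM, limit read from the data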
Active calls of the source: *; . = no result given. The list is not random: actives were taken first. Their share in the collection is about 32%. Rule as the data show it, unless noted: active = inhibition above about 30%; inactive = the rest.

SMILES	CYP2C19 inhib	CYP2C9 activ	PostGolgi yeast	CYP2C19 act	PostGolgi ctrl	CYP2C9 inh
CC(=O)Nc1ccc(S(=O)(=O)n2nc(-c3ccc(C)cc3)nc2N)cc1	50.0*	1.1	-1.3	0.5	3.0	-5.1
Cc1ccc(/C=c2\s/c(=C(/C#N)C(=O)N3CCCC3)n(Cc3ccco3)c2=O)s1	12.9	0.8	-1.0	0.9	8.9	23.3
CCN(CC)CCNC(=O)c1c(O)c2cc(OC)c(OC)cc2[nH]c1=O	.	.	11.5	.	4.4	.
CC#CCCC(=O)N1C=Cc2ccccc2C1C#N (stereo not given)	66.3*	0.9	-18.8	0.3	3.2	8.0
CC(=O)c1cccc(NC(=O)NCc2cccnc2)c1	24.9	0.8	-4.3	0.8	0.9	20.3
Cn1cccc1Cc1nnc(SCC(=O)NCC2CCCO2)n1-c1ccc(F)cc1 (stereo not given)	2.4	0.9	4.7	1	-1.0	10.5
C=CCN1C(=O)NC2(O)C(=O)c3ccccc3C12O (stereo not given)	-10.4	1	19.8	1.1	3.2	4.6
COc1ccc(/C=C2\SC(=O)N(CCNC(=O)Cn3cnnn3)C2=O)cc1	54.2*	0.3	-4.8	0.5	23.1	70.4*
COc1ccc(CCNC(=O)c2cc3sc(Cl)cc3n2C)cc1OC	69.0*	0.3	14.1	0.3	10.0	73.8*
CCOC(=O)c1cc2sc(C)cc2n1CC(=O)N(CC)CC	54.3*	1	0.5	0.5	2.0	-4.8
O=C(NC1CCCCCCC1)NC1CCCCC1	15.9	0.9	-0.9	0.8	4.7	8.7
O=c1[nH]c(Cn2nnc(-c3ccccc3)n2)nc2scc(-c3ccccc3)c12	34.8	0.2	-14.0	0.7	8.1	82.0*
COC1CCCCC1NS(=O)(=O)c1ccccc1 (stereo not given)	56.5*	0.9	1.4	0.4	8.3	11.0
CC(=O)NC1=NN(C(C)=O)C(c2sccc2C)S1 (stereo not given)	34.4	0.8	-3.5	0.7	-6.4	21.2
Cc1c(Cl)cccc1Nc1nc(N)nc(CN2CCc3ccccc3C2)n1	32.9	0.5	-0.5	0.7	12.5	46.2
Cc1noc(C)c1COC(=O)[C@H](C)NS(=O)(=O)c1ccc(Cl)c(Cl)c1	97.9*	0.4	0.9	0	-2.1	61.5*
Cn1c(Cl)c(/C=N/OC(=O)c2cccc(Cl)c2)c2ccccc21	3.4	1.6	-10.0	1	1.5	-59.5
O=C(NC(NC(=S)Nc1cccc(Cl)c1)C(Cl)(Cl)Cl)OCc1ccccc1 (stereo not given)	60.4*	0.3	-4.2	0.4	12.1	65.8*
Cc1cc(NC(=O)COC(=O)[C@H](Cc2c[nH]c3ccccc23)NC(=O)c2ccc(F)cc2)no1	29.9	0.2	0.2	0.7	0.7	75.5*
COc1ccc(-c2nnc(SC(C)C(=O)Nc3cccc(Cl)c3)o2)cc1 (stereo not given)	48.5	0.4	4.8	0.5	18.4	60.8*
Cc1ccc2c(c1)nc(NCCO)n2C	9.2	0.8	5.8	0.9	-1.2	19.9
Cc1ccccc1C(=O)N/N=C/c1ccc(OCC(=O)N2CCCCC2)cc1	-0.6	0.8	10.3	1	-3.2	24.0
CC(C)C(c1nnnn1Cc1ccco1)N1CCN(C2CCCC2)CC1 (stereo not given)	1.3	1	-1.8	1	6.1	-0.7
O=C(O)Cn1cc(C(=O)c2cccs2)c2ccccc21	1.2	0.8	-3.0	1	7.2	16.3
O=C(NCC1CCCO1)C(c1cccnc1)N(C(=O)Cc1cccs1)c1cccnc1 (stereo not given)	-17.2	1.2	9.4	1.2	-5.3	-18.9
SMILES	CYP2C19 inhib	CYP2C9 activ	PostGolgi yeast	CYP2C19 act	PostGolgi ctrl	CYP2C9 inh
COC(=O)c1ccc(C(=O)OC)c(NC(=O)COC(=O)CC2CC3CCC2C3)c1 (stereo not given)	31.1	0.6	1.4	0.7	33.0*	38.3
CCCn1c(N)c(C(=O)CSc2nnc(-c3ccco3)n2Cc2ccccc2)c(=O)[nH]c1=O	.	.	-0.5	.	2.2	.
O=C1c2ccccc2C(=O)N1Cc1nc2ccccc2o1	64.3*	1.2	3.1	0.4	7.1	-16.1
COC(=O)CNC(=O)Cc1c(F)cccc1Cl	-10.7	1.1	1.4	1.1	6.6	-7.3
COc1ccc(-c2cc(C(F)(F)F)nc(SCC(=O)Nc3cc(C)on3)n2)cc1	-5.7	1.1	2.6	1.1	5.2	-10.2
O=C(Nc1cccnc1)Nc1ccc(F)c(Cl)c1	85.0*	0.2	1.6	0.2	12.7	75.9*
CCOC(=O)N1CCC(N2C(=O)c3ccc(C(=O)Nc4ccc(F)cc4F)cc3C2=O)CC1	9.8	0.9	-15.7	0.9	5.0	13.4
Cc1noc(C)c1C(=O)OCC(=O)c1c[nH]c2ccccc12	90.8*	0.1	1.3	0.1	16.7	88.0*
CCCCOc1ccc(OCCCC)c2c1NC1(N2)C(=O)N(C(C)=O)c2ccccc21	53.4*	0.8	-17.9	0.5	8.6	24.1
COc1cc([N+](=O)[O-])cc(CN2CCCCC2)c1O	-0.3	0.9	-2.0	1	18.6	9.1
Cc1cccc(Nc2nc(N)nc(CN3CCN(c4ccccc4)CC3)n2)c1	52.7*	0.3	2.1	0.5	-9.8	66.7*
COCC(=O)N/N=C(\C)CC(=O)Nc1ccccc1C(N)=O	20.9	1	10.1	0.8	13.2	0.0
CCOC(=O)C1CCN(Cc2cnc(Oc3ccc(C(C)(C)C)cc3)s2)CC1	39.8	0.6	4.8	0.6	16.7	36.6
O=c1c2c3c(sc2n2cnnc2n1-c1ccccc1)N(Cc1ccccc1)CCC3	5.2	0.9	0.5	0.9	0.9	11.4
O=S(=O)(Nc1cccc(-c2nc3cccnc3s2)c1)c1ccc2c(c1)OCCO2	2.7	0.2	30.4*	1	80.4*	84.6*
c1ccc(SCc2nc(-c3ccccn3)no2)cc1	75.9*	0.6	-0.8	0.2	9.4	44.7
CCOc1ccc(CCNC(=O)Cc2nn[nH]n2)cc1OCC	0.6	0.9	-4.1	1	5.0	9.7
CCc1ccc(CNCCNCC(C)O)cc1 (stereo not given)	-0.3	1	-0.3	1	6.1	1.7
CCSc1sccc1C1C(C#N)=C(N)N(c2cccnc2)C2=C1C(=O)CC(C)(C)C2 (stereo not given)	73.6*	0.4	-4.0	0.3	6.5	59.9*
Cc1ccc(NC(=O)CSc2nc(NS(=O)(=O)c3ccc(C)cc3)cc(=O)[nH]2)cc1	27.6	0.4	-2.3	0.7	4.1	64.7*
COc1cccc(NC2CC(=O)N(CCc3ccccc3)C2=O)c1 (stereo not given)	49.8	0.8	4.3	0.5	-2.0	20.9
Cc1ccc(C(=O)N2CCN(c3ccc(C(F)(F)F)cn3)CC2)c(C)c1	63.5*	0.8	3.0	0.4	10.5	18.9
Cc1cc(C)cc(-n2ccnc2SCC(=O)Nc2nccs2)c1	32.9	0.7	-6.2	0.7	16.3	31.7
O=C(NC1CCCC1)c1ccc(Br)o1	7.2	1	7.6	0.9	8.8	3.0
CCOC(=O)N1CCN(C(=O)c2cccn3c(=O)c4cc(Cl)ccc4nc23)CC1	27.1	0.6	3.6	0.7	7.4	39.8
CN(CC(=O)NC1CCCCCC1)S(=O)(=O)c1ccc2c(c1)n(C)c(=O)c(=O)n2C	-8.3	1	-3.8	1.1	-1.3	-3.6
